About 79,000 compounds went through this panel and 15% of them were active in at least one assay; those are over-represented in the sample as a whole. The source made the active and inactive calls. Cut-off read from the data, not from the text of the source: active = growth inhibition above about 70%; inactive = the rest.
Tests used:
[1] = NCI Yeast Anticancer Drug Screen. Data for the rad50 strain (AID 155);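 note: 0% = growth of vehicle-only cultures of the same strain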; conditions: S. cerevisiae rad50 strain growth inhibition, active compounds read high
Procedure, shortened: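 DNA repair mutant yeast, compound exposure, growth read-out; inhibition is taken relative to vehicle.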

[2] = NCI Yeast Anticancer Drug Screen. Data for the mec2-1 strain (AID 157); conditions: S. cerevisiae mec2-1 strain, active compounds read high
Procedure, shortened: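 Test agents were screened against the mec2-1 yeast strain, with defined DNA repair or cell cycle alteration. Growth was scored as inhibition against vehicle-only controls.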

[3] = NCI Yeast Anticancer Drug Screen. Data for the sgs1 mgt1 strain (AID 161);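 note: 0% = growth of cultures given vehicle only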; conditions: S. cerevisiae sgs1 mgt1 strain, active compounds read high
Procedure, shortened: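 Mutant yeast exposed to compound; growth scored against vehicle-only wells.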

[4] = NCI Yeast Anticancer Drug Screen. Data for the cln2 rad14 strain (AID 165);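 note: 0% = growth equal to vehicle treated cultures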; conditions: S. cerevisiae cln2 rad14 strain, active compounds read high
Procedure, shortened: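 Growth of compound-exposed yeast (cln2 rad14 genotype) measured and expressed as inhibition relative to vehicle.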

[5] = NCI Yeast Anticancer Drug Screen. Data for the bub3 strain (AID 167); conditions: S. cerevisiae bub3 mutant strain, active compounds read high
Procedure, shortened: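 In this screen, a yeast mutant lacking normal mitotic checkpoint function is challenged with compound. Relative growth versus vehicle gives the inhibition value.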

[6] = NCI Yeast Anticancer Drug Screen. Data for the mlh1 rad18 strain (AID 175); conditions: S. cerevisiae mlh1 rad18 strain growth inhibition, active compounds read high
Procedure, shortened: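 In this whole-cell yeast screen, a strain with altered DNA damage repair is challenged with compound, and its growth is measured against matched vehicle-treated controls.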

[7] = at 5.0 µM (retest, dose inferred, filed as 0.5)
[8] = at 50.0 µM (retest, dose inferred, filed as 5.0)

Measured: growth inhibition

Clc1ccc2ns[s+]c2c1
active: [1]; [8] 78% | [1]; at 50.0 µM 73.7% | [2]; [8] 93% | [3]; [8] 86% | [3]; at 50.0 µM 80.6% | [5]; [8] 96% | [5]; at 50.0 µM 72.3% | [6]; [8] 85%
inactive: [1]; [7] 8% | [2]; [7] 13% | [2]; at 50.0 µM 48.1% | [3]; [7] 12% | [4]; [7] 21% | [4]; [8] 49% | [4]; at 50.0 µM 47.8% | [5]; [7] 26% | [6]; [7] 17% | [6]; at 50.0 µM -27.7%

O=C(/C=C/c1cccc2ccccc12)c1cccc([N+](=O)[O-])c1
inactive: [1]; [7] 11% | [1]; [8] -10% | [1]; at 50.0 µM 12.3% | [2]; [7] -25% | [2]; [8] -15% | [2]; at 50.0 µM -4.05% | [3]; [7] -2% | [3]; [8] 2% | [3]; at 50.0 µM 14.3% | [4]; [7] 7% | [4]; [8] 5% | [4]; at 50.0 µM 0% | [5]; [7] -8% | [5]; [8] -12% | [5]; at 50.0 µM -5.2% | [6]; [7] -12% | [6]; [8] -51% | [6]; at 50.0 µM -5.35%

C=C1CCC[C@@H]2[C@@](C)(CC3=CC(=O)C=CC3=O)C(C)CC[C@]12C (some centres not stated)
active: [1]; [8] 96% | [1]; at 50.0 µM 98.5% | [2]; [8] 96% | [2]; at 50.0 µM 88.7% | [3]; [8] 97% | [3]; at 50.0 µM 98.7% | [4]; [8] 93% | [4]; at 50.0 µM 95.2% | [5]; [8] 96% | [5]; at 50.0 µM 98.6% | [6]; [8] 95% | [6]; at 50.0 µM 98.5%
inactive: [1]; [7] 39% | [2]; [7] 43% | [3]; [7] 54% | [4]; [7] 7% | [5]; [7] 27% | [6]; [7] 55%

COc1ccccc1/C=C(\NC(=O)c1ccccc1)c1nc2ccccc2[nH]1
inactive: [1]; [7] 42% | [2]; [7] 30% | [3]; [7] 38% | [4]; [7] 16% | [5]; [7] 3% | [6]; [7] 21%
active: [1]; [8] 96% | [1]; at 50.0 µM 97.8% | [2]; [8] 98% | [2]; at 50.0 µM 95% | [3]; [8] 99% | [3]; at 50.0 µM 96.4% | [4]; [8] 74% | [4]; at 50.0 µM 95% | [5]; [8] 88% | [5]; at 50.0 µM 98% | [6]; [8] 96% | [6]; at 50.0 µM 96.4%

O=NNc1ccc(Sc2ccc3ccccc3c2)cn1
inactive: [1]; [7] 21% | [1]; [8] 41% | [1]; at 50.0 µM 21.5% | [2]; [7] 24% | [2]; [8] 36% | [2]; at 50.0 µM 12.2% | [3]; [7] 20% | [3]; [8] 27% | [3]; at 50.0 µM 19.1% | [4]; [7] 32% | [4]; [8] 43% | [4]; at 50.0 µM 24.8% | [5]; [7] 30% | [5]; [8] 37% | [5]; at 50.0 µM 35% | [6]; [7] 25% | [6]; [8] 47% | [6]; at 50.0 µM 51.5%

Cc1c(Cl)c(S(N)(=O)=O)cc2c1NC=NS2(=O)=O
inactive: [1]; [7] 10% | [1]; [8] -10% | [1]; at 50.0 µM 7.45% | [2]; [7] -1% | [2]; [8] 2% | [2]; at 50.0 µM -22.8% | [3]; [7] -2% | [3]; [8] -14% | [3]; at 50.0 µM -26.1% | [4]; [7] 7% | [4]; [8] 9% | [4]; at 50.0 µM 22.4% | [5]; [7] -13% | [5]; [8] -3% | [5]; at 50.0 µM -20.4% | [6]; [7] -3% | [6]; [8] 10% | [6]; at 50.0 µM -16.6%

COc1cccc2c1C1c3ccccc3Sc3cccc(c31)O2 (configuration not stated)
inactive: [1]; [7] 6% | [1]; [8] 3% | [1]; at 50.0 µM 5.2% | [2]; [7] 6% | [2]; [8] 3% | [2]; at 50.0 µM 18.3% | [3]; [7] 4% | [3]; [8] 3% | [3]; at 50.0 µM 19.6% | [4]; [7] 1% | [4]; [8] -21% | [4]; at 50.0 µM 40.2% | [5]; [7] -1% | [5]; [8] -2% | [5]; at 50.0 µM 43.9% | [6]; [7] 4% | [6]; [8] 1% | [6]; at 50.0 µM 21.1%

Cc1cc(O)ccc1C1(c2ccc(F)cc2)OC(=O)c2ccccc21 (configuration not stated)
active: [1]; [8] 99% | [1]; at 50.0 µM 90.1% | [2]; [8] 99% | [2]; at 50.0 µM 91.8% | [3]; [8] 99% | [3]; at 50.0 µM 88.2% | [4]; [8] 97% | [4]; at 50.0 µM 91.5% | [5]; [8] 98% | [5]; at 50.0 µM 90.3% | [6]; [8] 99% | [6]; at 50.0 µM 89.6%
inactive: [1]; [7] 31% | [2]; [7] 32% | [3]; [7] 37% | [4]; [7] 31% | [5]; [7] 29% | [6]; [7] 45%

CC(=O)Oc1cccc2c(OC(C)=O)cccc12
active: [1]; [8] 87% | [2]; [8] 91% | [3]; at 50.0 µM 70.8% | [5]; [8] 92% | [6]; [8] 89%
inactive: [1]; [7] -8% | [1]; at 50.0 µM 69.2% | [2]; [7] -19% | [2]; at 50.0 µM 39.8% | [3]; [7] -9% | [3]; [8] 53% | [4]; [7] -8% | [4]; [8] 34% | [4]; at 50.0 µM 26.9% | [5]; [7] -32% | [5]; at 50.0 µM 58.2% | [6]; [7] -6% | [6]; at 50.0 µM 65.6%
